Cell number and H1.0 immunofluorescence intensity data for 13 compounds are collected here from the supplement of paper PMC7156485.

± gives the standard deviation of the averaged measurements.

Holding throughout (details): concentration: 10 µM; 24 h
The subject of experiment [1] is HCC1569. Kind of experiment: cell number relative to DMSO (% of DMSO); higher = more cells (less growth inhibition / toxicity). Put shortly:
(§1)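 HCC1569 and TDF cells (800 per well, 384-well plates, RPMI with 10% FBS) were treated with compounds at 10 µM for 24 h at 37 °C, in triplicate. Cells were fixed in 3.7% formaldehyde and stained with a rabbit anti-H1.0 antibody, an AlexaFluor 647 secondary and DAPI; six fields per well were imaged at ×10. H1.0 nuclear intensity or cell number is expressed as percent of the plate DMSO control, taking the median of replicates. HCC1569 values were smoothed for positional effects.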

Experiment [2] deals with TDF. The experiment is described as above. Put shortly: as §1
In experiment [3] the test system is TDF. Put plainly: H1.0 immunofluorescence intensity relative to DMSO (% of DMSO); higher = stronger H1.0 induction, active = 120 or more. Put shortly: as §1
Experiment [4] deals with HCC1569. Put plainly: H1.0 immunofluorescence intensity relative to DMSO (% of DMSO); higher = stronger H1.0 induction, active = 140 or more. Put shortly:
as §1
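For H1.0 immunofluorescence intensity relative to DMSO in this document: TDF is a line of transformed human dermal fibroblasts of mesenchymal origin.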
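For cell number relative to DMSO in this document: TDF denotes transformed human dermal fibroblasts of mesenchymal origin.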

In the case of `CCCCCCC(C)(C)c1ccc(C2CC(O)CCC2CCCO)c(O)c1` (configuration not stated), the cell number in the experiment with HCC1569 [1] was found to be 99.3; with TDF [2], 109. In addition, the H1.0 immunofluorescence intensity in the experiment on TDF [3] is 91.7 (inactive); in the experiment on HCC1569 [4], 93 (inactive).
As to `COC1C(O)C(C)OC(OC2CCC3(C=O)C(CCC4C3CCC3(C)C(C5=CC(=O)OC5)CCC43O)C2)C1O` (configuration not stated) [Peruvoside], the cell number in the experiment with HCC1569 [1] was found to be 52.3; in the experiment on TDF [2] it was 44. In addition, the H1.0 immunofluorescence intensity is 107 (inactive) in the experiment on TDF [3] and 106 (inactive) in the experiment on HCC1569 [4].
As to `COc1cc(CC(C)N)c(OC)cc1I.Cl` (racemic), the cell number was 101 in the experiment on HCC1569 [1] and 109 with TDF [2]. Moreover, the H1.0 immunofluorescence intensity with TDF [3] was 91.3 (inactive); with HCC1569 [4], 88.9 (inactive).
Turning to `CN1CC(CO)CC2c3cccc4[nH]cc(c34)CC21` (configuration not stated) [9,10-Dihydrolysergol], the cell number with HCC1569 [1] was found to be 96.5; with TDF [2], 98.2. The H1.0 immunofluorescence intensity in the experiment with TDF [3] was 102 (inactive); with HCC1569 [4], 92.7 (inactive).
Consider `CNC1CC2OC(C)(C1OC)n1c3ccccc3c3c4c(c5c6ccccc6n2c5c31)C(=O)NC4` (configuration not stated) [Staurosporine, Streptomyces sp.], for which the cell number in the experiment with HCC1569 [1] worked out at 56.3 ± 58; with TDF [2], 47.9 ± 67. Moreover, the values for the H1.0 immunofluorescence intensity in the experiment on TDF [3] and in the experiment with HCC1569 [4] were 149 (active) and 84.1 (inactive), respectively.
For the compound `CN(c1nc2ccccc2s1)C1CCN(CC(O)COc2ccc(F)c(F)c2)CC1.Cl.Cl` (configuration not stated), the cell number came to 84.8 in the experiment on HCC1569 [1] and 88.9 with TDF [2]. In addition, the figures for the H1.0 immunofluorescence intensity in the experiment with TDF [3] and in the experiment on HCC1569 [4] were 99 (inactive) and 141 (active), respectively.
Turning to `NCC(CC(=O)O)c1ccc(Cl)cc1` (racemic), the figures for the cell number with HCC1569 [1] and with TDF [2] were 99.3 and 112, respectively. The H1.0 immunofluorescence intensity is 94.3 (inactive) in the experiment on TDF [3] and 99.1 (inactive) with HCC1569 [4].
Turning to `CC1CC(C)C(=O)C(C(O)CC2CC(=O)NC(=O)C2)C1` (configuration not stated) [Cycloheximide], the cell number in the experiment on HCC1569 [1] was found to be 64.3; in the experiment on TDF [2] it was 41.7. For the same compound, the H1.0 immunofluorescence intensity was 110 (inactive) in the experiment with TDF [3] and 139 (inactive) with HCC1569 [4].
For `CN[C@@H]1Cc2cccc3[nH]c(=O)n(c23)C1.O=C(O)C=CC(=O)O` the same measures were 101, 105, 92.5 (inactive) and 89.2 (inactive).
Taken in the same sequence, the figures for `Br.CN1C2CC(OC(=O)C(CO)c3ccccc3)CC1C1OC12` (single isomer, unassigned; (-)) [(-)-Scopolamine hydrobromide] were 100, 104, 97.6 (inactive) and 103 (inactive).
Take `NC(=O)CN1CCCC1=O` [Piracetam]: the cell number in the experiment on HCC1569 [1] was 99.5; with TDF [2], 99.2. For the same compound, the H1.0 immunofluorescence intensity in the experiment on TDF [3] is 92 (inactive); in the experiment on HCC1569 [4], 103 (inactive).
For `COc1cc2c(c(OC)c1OC)-c1ccc(SC)c(=O)cc1C(NC(C)=O)CC2` (configuration not stated) [Thiocolchicine] the same measures were 59.6, 10.7, 187 (active) and 155 (active).
For the compound `CCCCCCC1C(=O)OC(C)C(NC(=O)c2cccc(NC=O)c2O)C(=O)OC(C)C1OC(=O)CC(C)C` (configuration not stated) [Antimycin A1], the cell number came to 73.6 in the experiment on HCC1569 [1] and 66.5 with TDF [2]. Besides, the H1.0 immunofluorescence intensity with TDF [3] was 113 (inactive); with HCC1569 [4] it was 136 (inactive).
